Data published in ChEMBL document CHEMBL1857833, “Screening and optimization of specific chemical series against human African Trypanosomiasis (HAT)”.
The whole screen tested about 4,400 compounds, of which about 390 (8.9%) showed an effect of 50% or more. This is one part of a sample in which strong results are shown more often than they occur.

system: Trypanosoma brucei; assay: DNDI: Inhibition of Human African Trypanosomiasis, SBRI 427, in vitro at 2 ug.mL-1; format: functional

| SMILES | % inhibition [%] |
| --- | --- |
| CN(Cc1coc(-c2ccc(C(F)(F)F)cc2)n1)c1ccccc1 | 1 |
| O/N=C(\NC1CCc2ccccc21)c1ccc(Oc2ccc3oc4ccccc4c3c2)nc1 (centres undefined) | 19 |
| COc1ccc(CN/C(=N\O)c2cccnc2OCc2ccccc2)cc1 | 10 |
| COc1ccc(CN/C(=N\O)c2cccnc2Oc2ccccc2OC)cc1 | 13 |
| COc1ccc(-c2nc(CNC3CCCC(C)C3C)co2)cc1 (centres undefined) | 2 |
| Clc1ccc(-c2nc(Cn3ccnc3)co2)c(Cl)c1 | 5 |
| CCC(CC)N/C(=N\O)c1cccnc1Oc1ccc(F)cc1 | 96 |
| CCN(CC)CCNCc1coc(-c2ccc(F)cc2)n1 | -17 |
| COc1cc(C)ccc1Oc1nc(C)ccc1/C(=N/O)Nc1ccccc1 | -6 |
| CC1(C)[C@H]2CC[C@@H](CNCc3coc(-c4ccccc4Cl)n3)[C@@H]1C2 | 35 |
| c1csc(-c2nc(CNC3CCCC3)co2)c1 | -11 |
| COc1cccc(-c2nc(CN(C)CCc3ccccc3)co2)c1 | 1 |
| CCOc1ccccc1-c1nc(CNCCCn2ccnc2)co1 | 32 |
| Cc1ccc(/C(N)=N/O)c(Oc2ccc(C(C)C)cc2)n1 | 31 |
| O/N=C(/c1cccnc1Oc1ccccc1Cl)N1CCN(c2ccc(F)cc2)CC1 | 3 |
| CCOC(=O)C1CCCN(Cc2coc(-c3ccc(Br)cc3)n2)C1 (centres undefined) | 0 |
| Cc1ccc(-c2nc(CN3CCC(N4CCCC4)CC3)co2)cc1 | 60 |
| O/N=C(\NCc1ccccc1)c1cccnc1OCc1ccccc1F | 37 |
| C(=C\c1ccccc1)/CN1CCN(Cc2coc(-c3cccc4ccccc34)n2)CC1 | 19 |
| Cc1cc(C)cc(Oc2nc(C)ccc2/C(=N/O)N2CCCc3ccccc32)c1 | 53 |
| COc1ccc(Oc2ncccc2/C(=N/O)NCc2cccc(OC)c2)cc1 | -6 |
| CN(/C(=N\O)c1ccc(Oc2ccc3oc4ccccc4c3c2)nc1)C1CCCCC1 | 22 |
| CSc1ccc(Oc2nc(C)ccc2/C(=N/O)N2CCN(C3CCCC3)CC2)cc1C | 13 |
| CN(Cc1coc(-c2cccc3ccccc23)n1)C1CCCCC1 | 82 |

| SMILES | % inhibition [%] |
| --- | --- |
| CCc1nccn1Cc1coc(-c2ccc(Cl)cc2Cl)n1 | 22 |
| CN(Cc1ccco1)/C(=N\O)c1cccnc1Oc1ccc2c(c1)CCCC2 | -1 |
| O/N=C(/c1ccc(Oc2cccc3c2CCCC3)nc1)N1CCCCC1 | 31 |
| CCOc1ccccc1-c1nc(CN(C)Cc2cccc3ccccc23)co1 | 15 |
| Cc1ccc(/C(=N/O)NC2CCCC2)c(Oc2ccc(F)cc2)n1 | 23 |
| Fc1ccc(-c2nc(CNCc3ccncc3)co2)cc1 | -3 |
| CC1CC(N/C(=N\O)c2cccnc2OCC(C)(C)C)CC(C)(C)C1 (centres undefined) | 44 |
| CCC(C)(C)N/C(=N\O)c1ccc(Oc2cccc3ccccc23)nc1 | 95 |
| CCOc1ccc(-c2nc(CNC3C[C@@H]4C[C@H]([C@H]3C)C4(C)C)co2)cc1 (some centres undefined) | 78 |
| Cc1ccc(/C(=N/O)NC2CCC(C)CC2)c(Oc2c(F)c(F)cc(F)c2F)n1 (centres undefined) | 22 |
| Cc1ccc(/C(=N/O)N2CCCc3ccccc32)c(Oc2ccc3ccccc3c2)n1 | 15 |
| O/N=C(\NC1CCc2ccccc21)c1ccc(Oc2ccc(Cl)cc2)nc1 (centres undefined) | -11 |
| O/N=C(\NCCN1CCOCC1)c1cccnc1Oc1ccc2ccccc2c1 | -10 |
| O/N=C(\NC1CC1)c1ccc(Oc2ccc3oc4ccccc4c3c2)nc1 | 82 |
| CCN(Cc1ccccc1)Cc1coc(-c2cc(OC)c(OC)c(OC)c2)n1 | -20 |
| CCOc1ccc(-c2nc(CN(C)CC#N)co2)cc1 | 4 |
| COC(=O)C1CCN(/C(=N\O)c2cccnc2OCC(C)C)CC1 | 5 |
| O/N=C(\NCC1CCCO1)c1ccc(Oc2cc(Cl)ccc2Cl)nc1 (centres undefined) | 34 |
| c1cncc(CN(Cc2cccnc2)Cc2coc(-c3cccc4ccccc34)n2)c1 | 47 |
| COc1cccc(CNCc2coc(-c3ccc(Cl)cc3Cl)n2)c1OC | 6 |
| O/N=C(\NCC1CC1)c1ccc(Oc2cccc3c2CCCC3)nc1 | 77 |
| COc1cc(C)ccc1Oc1nc(C)ccc1/C(=N/O)NCCSC | -7 |
| COC(=O)C1CCN(/C(=N\O)c2ccc(Oc3ccc(C)cc3C)nc2)CC1 | 11 |
| CC(C)c1ccc(N/C(=N\O)c2ccc(Oc3cccc4ccccc34)nc2)cc1 | 16 |

| SMILES | % inhibition [%] |
| --- | --- |
| O/N=C(\NCc1cccs1)c1cccnc1Oc1cccc(C(F)(F)F)c1 | -12 |
| CCN(CC)Cc1coc(-c2cccc(OC)c2)n1 | 11 |
| Clc1ccccc1-c1nc(CNCc2ccco2)co1 | -7 |
| CCOc1ccccc1-c1nc(CN(C)CC2OCCO2)co1 | -5 |
| Cc1cccc(-c2nc(CN3CCN(c4cc(C)nc5ccccc45)CC3)co2)c1 | 27 |
| Brc1ccccc1-c1nc(CNC2CCCCCC2)co1 | -20 |
| CC1CC(C)CN(/C(=N\O)c2cccnc2Oc2c(F)cccc2F)C1 (centres undefined) | 28 |
| CCC(CC)N/C(=N\O)c1ccc(Oc2c(F)c(F)cc(F)c2F)nc1 | 19 |
| COc1ccc(Oc2nc(C)ccc2/C(=N/O)NCCN2CCCC2)cc1 | -2 |
| O=C(C1CCCO1)N1CCN(Cc2coc(-c3ccc(C(F)(F)F)cc3)n2)CC1 (centres undefined) | 4 |
| CCc1ccc(Oc2ncccc2/C(=N/O)N2CCN(C)CC2)cc1 | -4 |
| COC(=O)C1CCN(Cc2coc(-c3ccc(O)cc3)n2)CC1 | -3 |
| CC1CCC(C)N1/C(=N\O)c1cccnc1Oc1ccc(F)cc1Cl (centres undefined) | 24 |
| CCOc1ccc(Oc2cc(/C(=N/O)NC3CCCCC3)ccn2)cc1 | 51 |
| CC(C)c1ccc(N/C(=N\O)c2cccnc2OCC(C)(C)C)cc1 | 14 |
| Cc1ccc(Oc2ncccc2/C(=N/O)NCc2c(F)cccc2F)cc1 | 98 |
| CN(Cc1coc(-c2ccc(C(F)(F)F)cc2)n1)Cc1ccco1 | 18 |
| COCC(C)N/C(=N\O)c1ccc(Oc2ccc3ccccc3c2)nc1 (centres undefined) | 76 |
| CCC(C)(C)N/C(=N\O)c1ccc(C)nc1Oc1cccc(C)c1 | 19 |
| O/N=C(\NCc1ccccc1)c1ccc(Oc2ccc(-n3ccnc3)cc2)nc1 | 16 |
| CCC(CC)N/C(=N\O)c1ccnc(Oc2ccc(OC)cc2)c1 | 97 |
| CSc1ccc(Oc2ccc(/C(=N/O)NCc3ccccc3F)cn2)cc1 | 95 |
| Cc1ccc(/C(=N/O)NCC(C)(C)C)c(Oc2cc(Cl)ccc2Cl)n1 | 100 |
| COC(=O)C1CCN(/C(=N\O)c2cccnc2Oc2ccccc2OC)CC1 | 15 |

| SMILES | % inhibition [%] |
| --- | --- |
| CCOc1ccc(Oc2cc(/C(=N/O)NC3CCC(C)CC3)ccn2)cc1 (centres undefined) | 25 |
| Clc1ccc(-c2nc(CN(Cc3ccccn3)Cc3ccccn3)co2)c(Cl)c1 | 58 |
| COc1cccc(-c2nc(Cn3ccnc3C(C)C)co2)c1 | 5 |
| COc1ccc(Oc2cc(/C(=N/O)NCC3CCCO3)ccn2)cc1 (centres undefined) | 34 |
| Cc1ccccc1CN/C(=N\O)c1cccnc1Oc1c(F)cccc1F | 95 |
| COc1ccc(Oc2ncccc2/C(=N/O)N2CCCCC2)cc1 | 7 |
| CCCc1nccn1Cc1coc(-c2ccc(Cl)cc2Cl)n1 | 50 |
| Cc1cccc(Oc2nc(C)ccc2/C(N)=N/O)c1 | -4 |
| CCOc1ccccc1-c1nc(CN(CCOC)C(C)C)co1 | 1 |
| c1ccc(Oc2ccc(NCc3coc(-c4cccc5ccccc45)n3)cc2)cc1 | 1 |
| O/N=C(\NCCN1CCCC1)c1cccnc1Oc1ccccc1F | 30 |
| Cc1ccc2cccc(Oc3cc(/C(=N/O)NC4CCC(C)CC4)ccn3)c2n1 (centres undefined) | 94 |
| CCN(Cc1ccccc1)Cc1coc(-c2ccc(OC)cc2)n1 | -11 |
| CCN(Cc1coc(-c2ccc(F)cc2)n1)c1ccc2c(c1)OCO2 | -2 |
| C[C@H]1C(NCc2coc(-c3cccc4ccccc34)n2)C[C@@H]2C[C@H]1C2(C)C (some centres undefined) | 85 |
| CCC(C)(C)N/C(=N\O)c1ccnc(Oc2cccc3ccc(C)nc23)c1 | 51 |
| Cc1ccc(Oc2nc(C)ccc2/C(=N/O)NCc2cc(F)cc(F)c2)c(C)c1 | 6 |
| N/C(=N\O)c1cccnc1Oc1cccc(C(F)(F)F)c1 | 46 |
| CC(C)(C)COc1ncccc1/C(=N/O)N1CCCCCC1 | 8 |
| COc1ccc(-c2nc(CN3CCCCCC3)co2)cc1 | 18 |
| CCOc1ccccc1-c1nc(Cn2nc(N)cc2C)co1 | 5 |
| CN1CCCC1CCN/C(=N\O)c1cccnc1Oc1ccc(Cl)cc1 (centres undefined) | -1 |
| O/N=C(\NCc1ccccn1)c1cccnc1Oc1ccc2oc3ccccc3c2c1 | 7 |
| Cc1ccc(Oc2nc(C)ccc2/C(=N/O)N(C)c2ccccc2)c(C)c1 | 41 |

| SMILES | % inhibition [%] |
| --- | --- |
| O=C(c1ccco1)N1CCN(Cc2coc(-c3ccc(Cl)cc3Cl)n2)CC1 | 21 |
| CC(C)(C)CN/C(=N\O)c1cccnc1Oc1c(F)cccc1F | 100 |
| Cc1cc(Oc2ccc(/C(=N/O)N3CC(C)CC(C)C3)cn2)cc(C(C)C)c1 (centres undefined) | 4 |
| CCOc1ccccc1-c1nc(CN(C)Cc2ccccc2)co1 | 4 |
| Cn1nc(C(C)(C)C)cc1NCc1coc(-c2ccccc2Br)n1 | -43 |
| Cc1ccc(/C(=N/O)NCc2ccccc2C)c(Oc2cccc(C(C)C)c2)n1 | 2 |
| Cc1ccc(/C(=N/O)NCC(C)(C)C)c(Oc2ccc3ccccc3c2)n1 | 96 |
| Cc1ccc(Oc2nc(C)ccc2/C(=N/O)NCC2CC2)cc1 | 74 |
| CCCN/C(=N\O)c1cccnc1Oc1ccc(C)c2c1CCC2 | 42 |
| CCC(C)(C)N/C(=N\O)c1ccc(C)nc1Oc1cccc(F)c1 | 13 |
| Cc1cccc(-c2nc(CN(Cc3ccccn3)Cc3ccccn3)co2)c1 | 63 |
| COc1ccc(-c2nc(CN(C)C3CCN(Cc4ccccc4)C3)co2)cc1 (centres undefined) | -9 |
| Cc1ccc(Oc2nc(C)ccc2/C(=N/O)NCC(C)C)c(C)c1 | 20 |
| CC1CCC(N/C(=N\O)c2cccnc2Oc2ccccc2OC(C)C)CC1 (centres undefined) | 98 |
| CCOc1ccc(Oc2cc(/C(=N/O)Nc3ccccc3)ccn2)cc1 | 24 |
| C#CC(CC)(CC)NCc1coc(-c2cccs2)n1 | -2 |
| COc1ccccc1CN/C(=N\O)c1ccc(C)nc1Oc1ccc(C)cc1OC | 11 |
| Cc1cccc(-c2nc(Cn3nc(N)cc3C)co2)c1 | 9 |
| NCCc1cn(Cc2coc(-c3ccccc3F)n2)cn1 | 40 |
| Cc1cc(Oc2ccc(/C(=N/O)NCc3ccccc3)cn2)cc(C(C)C)c1 | 14 |
| Cc1ccc(/C(=N/O)NCC2CC2)c(Oc2ccc3oc4ccccc4c3c2)n1 | 5 |
| COc1ccc(Oc2nc(C)ccc2/C(=N/O)NCCN(C)C)cc1 | 0 |
| COc1ccc(-c2nc(CN3CCN(c4cccc(Cl)c4)CC3)co2)cc1 | 10 |
